# The supplement of paper PMC10127200
# Counter-ions that a name gives are not always drawn.
# Legend:
# Test in all cases: Euclidean distance of Cell Painting phenotypic profile (signed KS, 77 features) to DMSO centroid (dimensionless distance); 5 or 10 uM (library dependent); higher = stronger phenotypic change vs DMSO (phenoactivity)
# Conditions in all cases: 48 h
# 786-O = system: 786-O
# Procedure, shortened: (§1)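 Library compounds were applied at 10 or 5 uM, depending on the library, with 0.1% DMSO final, for 48 h to five cancer lines and a healthy fibroblast line. After staining, cells were imaged confocally at 20X across 9 fields per well, and Harmony extracted 77 features, each scored as a signed Kolmogorov-Smirnov statistic against vehicle wells on the same plate. Phenoactivity is the Euclidean distance between each profile and the median vehicle profile, with profiles first plate-position corrected, correlation-weighted and averaged over replicates at the top dose.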
# A549 = system: A549
# Procedure, shortened: as §1
# DU145 = system: DU145
# Procedure, shortened: as §1
# FB = system: FB
# Procedure, shortened: as §1
# HEPG2 = system: HEPG2
# Procedure, shortened: as §1
# OVCAR4 = system: OVCAR4
# Procedure, shortened: as §1
SMILES,Euclidean distance (786-O),Euclidean distance (A549),Euclidean distance (DU145),Euclidean distance (FB),Euclidean distance (HEPG2),Euclidean distance (OVCAR4)
COC(=O)[C@H]1[C@H]2C[C@@H]3c4[nH]c5cc(OC)ccc5c4CCN3C[C@H]2C[C@@H](OC(=O)c2cc(OC)c(OC)c(OC)c2)[C@@H]1OC [Reserpine],1.54,1.58,1.94,1.51,0.642,1.29
CC(C)NCC(O)COc1cccc2[nH]ccc12 (stereo not drawn) [Pindolol],0.941,0.858,0.721,1.06,0.588,0.895
O=c1c(O)c(-c2ccc(O)c(O)c2)oc2cc(O)ccc12 [Fisetin],0.642,0.833,1.17,0.987,0.906,0.911
CN1C(=O)CC(c2ccccc2)C1=O (stereo not drawn) [Phensuximide],0.788,1.12,1.01,0.827,0.849,0.954
O=C1c2ccccc2C(=O)c2c1ccc(O)c2O [Alizarin],1.65,1.45,1.35,1.58,1.48,1.07
CCNC(=O)CC[C@H](N)C(=O)O [L-Theanine],1.64,1.8,1.57,2.05,1.4,2.17
CCC(c1ccccc1)c1c(O)c2ccccc2oc1=O (stereo not drawn) [Phenprocoumon],0.851,1.11,0.728,1.04,0.975,0.957
CCN(CC)CC(=O)Oc1ccc(NC(C)=O)cc1 [Propacetamol hydrochloride],1.3,0.77,1.22,0.897,1.14,1.47
O=C(O)C1CSCN1 (stereo not drawn) [Timonacic],1.39,0.753,0.835,0.853,0.578,1.18
NC(=S)N/N=C/c1ncccc1N [Triapine],3.56,2.65,3.67,3.09,2.83,3.6
O=C(O)COCCN1CCN(C(c2ccccc2)c2ccc(Cl)cc2)CC1 (stereo not drawn) [Cetirizine DiHCl],1.09,0.92,1.29,1.32,0.618,1.47
FC(F)(F)C(Cl)Br (stereo not drawn) [Halothane],0.835,0.628,0.788,1,0.854,1.59
CCn1cc(C(=O)O)c(=O)c2cc(F)c(N3CCNCC3)cc21 [Norfloxacin],1.28,0.791,0.924,1.26,0.65,1.01
Cc1cc(C)c(Nc2ccnc(Nc3ccc(C#N)cc3)n2)c(C)c1 [Dapivirine (TMC120)],2.34,2.56,1.87,1.33,3.09,2.01
COc1ccc(C2CC(=O)c3c(O)cc(OC4OC(COC5OC(C)C(O)C(O)C5O)C(O)C(O)C4O)cc3O2)cc1OC (stereo not drawn) [Methyl-Hesperidin],0.924,0.527,1.16,0.637,0.966,1.25
NC1(c2ccc(-c3nc4ccn5c(=O)[nH]nc5c4cc3-c3ccccc3)cc2)CCC1,3.5,2.58,2.67,3.61,2.59,2.07
Cc1c(-c2ccc(O)cc2)n(Cc2ccc(OCCN3CCCCCC3)cc2)c2ccc(O)cc12 [Bazedoxifene HCl],5.12,4.91,3.42,4.82,4.62,4.32
CC1(C)S[C@@H]2[C@H](NC(=O)[C@H](N)c3ccccc3)C(=O)N2[C@H]1C(=O)OCOC(=O)[C@@H]1N2C(=O)C[C@H]2S(=O)(=O)C1(C)C [Sultamicillin Tosylate],1.06,1.18,0.926,1.01,0.775,0.992
O=C(NCc1cccc(O)c1)Nc1nc(-c2ccncc2)cs1,1.82,1.54,3.26,3.61,1.47,1.88
COc1cc(N)c(Cl)cc1C(=O)NC1CCN(CCCOc2ccc(F)cc2)CC1OC (stereo not drawn) [Cisapride hydrate],0.963,1.16,0.853,1.23,0.401,1.05
O=C1CCc2ccc(OCCCCN3CCN(c4cccc(Cl)c4Cl)CC3)cc2N1 [Aripiprazole],1.08,0.975,0.573,0.979,0.512,1.21
O=C(O)Cc1ccccc1Nc1c(Cl)cccc1Cl [Diclofenac Potassium],1.38,0.427,0.963,1.35,1.1,0.893
NCCc1c[nH]cn1 [Histamine 2HCl],1.32,0.957,0.954,1.22,0.814,0.832
